Screening data (PubChem)
KB-V1 cytotox – kills drug-selected multidrug resistant KB-V1 cells. KB-V1 MDR cells viability, CellTiter-Glo, 72 h. Potency, µM (doses to about 46.1 µM), most hits filed as cytotoxic. AID 1347076. 3.4% of 400,000 active; further: potency means the concentration at half of the fitted maximal effect; nearly all actives have a fitted effect of over 60% in size
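KB-V1 MDR subline cells in DMEM (phenol-red free, 10% FBS) exposed to compounds in qHTS concentration series for 72 h at 37 degrees C. Viability read by CellTiter-Glo luminescence; concentration-effect curves fitted after normalization and correction.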
IL1B secr inh – inflammasome signaling inhibition, IL-1 beta readout; THP-1 LPS/ATP IL-1B secretion, AlphaLISA, 16 h; stronger effect = lower value; activity change, % at 57.5 µM; 4.7% of 360,000 active; in the data active means activity change below about -50%; inconclusive means mostly about -30% to -49%
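THP-1 cells pretreated 1 hr with compounds (up to 57.5 uM final), then stimulated with LPS (250 ng/mL final) plus ATP (1.25 mM final); secreted IL-1B measured by AlphaLISA after 16 hr, decreased signal indicating inhibition.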
HT1080 IDH1KD tx – kills HT-1080 cells with IDH1 knockdown. AID 686971. 2% of 360,000 active. HT-1080 IDH1 knockdown viability, ATP luminescence, 48 h. Potency, µM (series often up to 46.1 µM), without a hit: top-dose activity, negative = toxicity, hits mostly cytotoxic;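 further: potency means the concentration at half of the fitted maximal effect; 0% = DMSO wells and -100% = cell-free medium wells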
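In this qHTS, HT-1080 cells depleted of IDH1 are exposed for 48 h at 37 °C to compound titrations. Toxicity is scored from CellTiter-Glo luminescence, with DMSO as full viability and medium alone as none.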
HT1080NT lethal – kills 2HG-producing HT-1080-NT fibrosarcoma cells; HT-1080-NT fibrosarcoma viability, CellTiter-Glo ATP luminescence, 48 h; Potency, µM (titrated, usually from 46.1 µM), for inactives: top-dose activity, negative = less viability, actives largely listed as cytotoxic; 1.6% of 360,000 active; AID 686970;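 further: NT is the 2HG producing partner of a matched IDH1 knockdown line; potency means the concentration at half of the fitted maximal effect; 0% = DMSO-treated cells and -100% = media-only wells without cells; nearly all actives have a fitted effect of over 55% in size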
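A 48-hour cytotoxicity screen used HT-1080-NT cells plated 2 hours before compound delivery. ATP-based CellTiter-Glo luminescence measured viability, normalized to DMSO and no-cell controls.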
KB-3-1 cytotox – KB-3-1 parental cell cytotoxicity; KB-3-1 viability, CellTiter-Glo ATP luminescence, 72 h; Potency, µM (titrated, usually from 46.1 µM), actives largely listed as cytotoxic; 1.4% of 400,000 active; AID 1347075; further: potency means the concentration at half of the fitted maximal effect; nearly all actives have a fitted effect of over 60% in size
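Parental KB-3-1 adenocarcinoma cells in phenol-red-free DMEM with 10% FBS were pin-treated with compounds at several concentrations, incubated 72 h at 37 °C, and viability read by CellTiter-Glo luminescence; concentration-effect curves were fitted after normalization.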
* = called active by the depositor; i = inactive; u = inconclusive; x = no result shown; [ ] = remark or other dose. An excerpt weighted towards active compounds, which were near 8.8% of everything screened. Unless noted, the call rests on the fitted dose curve; in most records, active means well fitted curve in the direction sought with a large enough effect; inconclusive means small, poorly fitted or top-dose-only effect, or another doubt; inactive means no such curve, though single readings can be large; an effect the other way counts as inactive or inconclusive. Unless noted, on the % scale 0 is the no-effect control and ±100 the full control effect.

SMILES | KB-V1 cytotox | IL1B secr inh | HT1080 IDH1KD tx | HT1080NT lethal | KB-3-1 cytotox
CCC(=O)c1ccc(OCCn2cnc3ccccc32)cc1 | 20.6µM* | -0.7 | -5.1% | -7.9% | i
O=c1c2c3c(sc2nc(N2CCNCC2)n1CCc1ccccc1)CCCCC3 | i | -55.3* | 2.8% | -5.3% | i
CCc1nn2cc(C(=O)c3cc(Cl)ccc3O)cnc2c1-c1ccc(F)cc1 | u | -76.7* | u | u | u
CCN(CC)c1ccc2cc(-c3nc4ccccc4n3C)c(=O)oc2c1 | 0.411µM* | 33.5 | u | u | 0.231µM*
O=C(NCCC1=CCCCC1)c1ccc(=O)oc1 | i | -27.2 | u | 11.3% | i
Cc1cc(C(=O)COc2ccccc2Cl)c(C)n1-c1ccc2c(c1)OCO2 | 13µM* | -9.8 | -16.2% | -6.2% | 18.4µM*
CC[C@@]1(O)C(=O)OCc2c1cc1n(c2=O)Cc2cc3c(CN(C)C)c(O)ccc3nc2-1 | u | -102.9* | 2.06µM* | 1.16µM* | u
COc1cc(/C=N\Nc2nc(-c3ccc(C)cc3)c(NC(C)=O)s2)ccc1O | i | -62.1* | -16.3% | -22.3% | i
CC(NC(=O)c1ccco1)C(=O)N1CCN(c2cccc(C(F)(F)F)c2)CC1 (stereo not drawn) | i | 0.0 | -2.5% | -9.6%[9.24 µM] | i
Cc1c(CCOC(=O)c2ccc(Cl)cc2Cl)sc[n+]1CC(=O)c1ccccc1 | i | -18.9 | -1.1% | -2.5% | i
CCN(CC)c1ccc(NC(=O)C2CCN(c3nnc(-n4cccc4)s3)CC2)c(C)c1 | i | x | x | x | u
CCOC(=O)N1CCN(CC(=O)Nc2nc3ccccc3s2)CC1 | 11.6µM* | 16.4 | -11.7% | -8.0% | i
C(=C\c1ccco1)/c1ccc2ccccc2n1 | i | -21.8 | 10.3µM* | u | i
Cc1nc(SCC(=O)Nc2nc3ccccc3s2)c(C#N)c(C)c1C | i | 62.7 | u | -26.7% | u
COC(=O)Nc1ccc(S(=O)(=O)NNC(=O)c2c(O)c3ccccc3[nH]c2=O)cc1 | i | 17.9 | 9.7% | 5.3% | i
O=S(=O)(c1cccc2cnccc12)N1CCNCC1 | i | -50.9* | -18.7% | u | u
O=C1/C(=C\c2cc([N+](=O)[O-])ccc2O)SC(=S)N1Cc1ccc(Cl)cc1 | 23.1µM* | -10.1 | 23.1µM* | 23.1µM* | u
COc1ccc(NC(=O)CCNC(=O)Cn2cnc3sc4c(c3c2=O)CCCC4)c(OC)c1 | i | -17.1 | -1.0% | -0.5% | i
O=c1[nH]c2ccccc2nc1Cc1ccccc1 | i | 0.0 | 0.5% | -10.5% | i
CC[n+]1c(/C=C(\C)SC)sc2ccccc21 | i | 25.8 | -7.6% | -1.7% | i
CCCOc1ccc(-c2nonc2NC(=O)c2ccco2)cc1OCCC | i | x | x | x | i
COc1ccc(NC(=O)CCOc2cc(C)ccc2C)cc1S(=O)(=O)N1CCCCC1 | u | -53.7* | 0.3% | -3.6% | u
CC(=O)Nc1cccc(OC2=NS(=O)(=O)c3ccccc32)c1 | i | x | x | x | i
COc1ccc(-n2nc3c(N4CCC(C(=O)NCc5ccccc5C)CC4)nnc(C)c3c2C)cc1 | i | -94.7* | 16.4µM* | 14.6µM* | i
CC1CN(C(=O)c2ccc(-c3cccc(C(F)(F)F)c3)o2)CC(C)O1 (stereo not drawn) | u | -56.2* | -10.4% | 8.6% | u
SMILES | KB-V1 cytotox | IL1B secr inh | HT1080 IDH1KD tx | HT1080NT lethal | KB-3-1 cytotox
[O-][n+]1onc2c1CCc1c-2nn(-c2ccccc2Cl)[n+]1[O-] | u | -74.2* | 11.2µM* | u | u
CC(C)N(C(=O)[C@H]1C[C@H](CC(=O)NCC23CC4CC(CC(C4)C2)C3)C(=O)N2CCc3c([nH]c4cc(CCC(=O)N(C)C)ccc34)[C@]12C)C(C)C | i | -26.3 | 9.9% | 6.5% | i
CC[C@H](NC(=O)CC[C@H]1O[C@@H](n2cnc3c(NC(=O)c4ccccc4)ncnc32)[C@H](O)[C@@H]1O)c1ccccc1 | i | 0.0 | 6.5% | 28.5% | i
CCc1noc(C)c1C(=O)N1CCN(S(=O)(=O)c2c(C)c(C)cc(C)c2C)CC1 | 10.3µM* | -13.9 | 13.2% | 0.9% | i
Cn1ncc(N=Cc2c(O)ccc3ccccc23)c1C(=O)N1CCOCC1 | i | 19.3 | 4.0% | 1.2% | i
COc1cc(/C=N/N=C/c2cc(OC)c(O)c(OC)c2)cc(OC)c1O | i | -3.3 | -2.6% | -1.3% | i
COc1ccc(C2C(C#N)=C(N)Oc3c2sc2nc(C)cc(C)c32)cc1 (stereo not drawn) | 20.6µM* | -13.9 | 21.7% | 2.0% | u
O=[N+]([O-])c1ccc(C=Nc2ccccc2)cc1 | i | -21.1 | 3.2% | -20.8% | i
CCOC(=O)c1c(CN(C)C)n(-c2ccccc2)c2cc(Br)c(OC)cc12 | 20.6µM* | -7.9 | u | u | u
CS(=O)(=O)N1CCN(Cc2ccc(C(F)(F)F)cc2)CC1 | i | 11.9 | -13.1% | -1.4% | i
CCOc1ccccc1NS(=O)(=O)c1c(C)nc2sccn2c1=O | i | x | x | x | i
O=C(/C=C/c1ccccc1)Nc1ccc2c(c1)OCCO2 | i | u | 8.0% | 15.1% | i
O=C(Nc1cccc(F)c1)N(Cc1ccc(Cl)cc1)CC(O)C(F)(F)F (stereo not drawn) | u | -17.7 | u | 20.6µM* | u
CN1CCN(c2ccc(Nc3ccnc4cc(Cl)ccc34)cc2)CC1 | u | -89.6* | 20.6µM* | u | u
CSc1ccc(CN(C)Cc2nc3ccccc3c(=O)[nH]2)cc1 | 20.6µM* | 3.0 | -1.4% | -10.8% | i
Cc1cc(C)n2nc(SCc3nnc(SCc4ccccc4Cl)s3)nc2n1 | i | 14.5 | -3.1%[9.24 µM] | -1.0% | i
COc1ccccc1Cc1nc2ccccc2[nH]c1=O | u | x | x | x | i
CCOC(=O)N1CCN(C(=O)/C(=C/c2cccc3ccccc23)NC(=O)c2ccc(OC)c(OC)c2)CC1 | 4.61µM* | 3.3 | 0.1% | -1.6% | i
COc1ccc(Cn2nnnc2C(c2ccccn2)N2CCN(c3ccc(O)cc3)CC2)cc1 (stereo not drawn) | i | x | x | x | i
Cc1cc(C)c2nc(SCC(=O)Nc3ccccc3N3CCOCC3)c(C#N)cc2c1 | i | 41.0 | 2.2% | 4.5% | i
